# Rows were chosen to be rich in hits. Some 3.4% of all compounds tested hit in one or more screens of this group.
# Vif inh – blocks HIV Vif function; 340,000 tested, 0.35% active; HEK293T cells, Vif self-association by quenched fluorescence, imaging, 24 h; inhibition, % at 7.49 µM; in the data active = inhibition above about 50%, passing the limit was not always enough; inconclusive = no clear call, values can overlap the other calls; inactive = below about 31%
# esBAF inh – inhibitors of esBAF chromatin remodeling in mouse ES cells. Bmi1-luciferase knock-in reporter, 24 h; 100% = twice the neutral-well signal. reporter increase, % at 12.5 µM. 350,000 tested, 2% active. AID 602393; in the data active = activation above about 40%; inconclusive = no clear call, values can overlap the other calls;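 note: a rise in the Bmi1 reporter signal indicates esBAF inhibition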
# HSF1 activator – increases HSF-1 driven luciferase reporter signal; NIH3T3-HGL HSF-1 luciferase reporter, MG132, 8 h; 100% = twice DMSO control signal; activation, % at 9 µM; 300,000 tested, 1.7% active;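 active = mean replicate activation of at least 50% with a set share of replicates each reaching 50%; inconclusive = only one of those two conditions met; inactive = mean below 50% and too few replicates reaching it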
# HSF1 inh – HSF1 inhibition | NIH3T3-HGL HSE-luciferase, MG132-induced, luminescence 8 h; active compounds read low | activity change, negative = inhibition, % at 7.5 µM (by protocol) | 300,000 tested, 0.77% active | AID 2098;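 active = more than half of replicate wells show activity change below -50%, luminescence cut by over half; inconclusive = some wells, but at most half, below -50%; inactive = no replicate well below -50%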;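 note: luciferase reports HSF-1 transcriptional activity via heat shock element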
# Ring1 derepress – confirmation of esBAF inhibitors: Ring1 de-repression in mouse ESCs; shares compounds with esBAF inh; mouse ESC E14, Ring1 mRNA RT-qPCR fold change; fold change at 33 µM; 550 tested, under 10 active; AID 743176;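 active = Ring1 gene expression raised more than 2-fold over untreated cells in both replicates at either tested dose; inconclusive = only one replicate above 2-fold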;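 note: Ring1 transcript normalised to actin housekeeping signal by TaqMan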
# Fgf4 repress – represses Fgf4 in mouse ESCs, confirming esBAF inhibition; shares compounds with esBAF inh; mouse ESC E14, Fgf4 mRNA qPCR fold change; active compounds read low; Fgf4 expression fold change at 33 µM; 550 tested, 4% active; AID 743177;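 active = Fgf4 expression under 0.8 fold of control in both repeat measurements at one or both tested doses; inconclusive = under 0.8 fold in just a single repeat measurement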;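 note: Fgf4 transcript normalised to actin in duplex TaqMan qPCR; cells exposed to compound for 24 h before lysis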
# esBAF Bmi1 qPCR – esBAF inhibition confirmed by Bmi1 de-repression. shares compounds with esBAF inh. mouse ESE14 ES cells, Bmi1 mRNA qPCR fold; active compounds read high. fold change at 33 µM. 550 tested, under 10 active;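 active = Bmi1 expression fold change above 6 at either tested concentration, seen in replicate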;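 note: higher fold means more Bmi1 de-repression and stronger esBAF inhibition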
# A549 tox SP – A549 cell cytotoxicity; shares compounds with esBAF inh; plate reader; cell viability change % (negative = cytotoxic), % at 25 µM, hits read low; 550 tested, under 10 active; AID 743188; call rule not given here
# HepG2 tox SP – HepG2 cell cytotoxicity at single point; plate reader; active compounds read low; AID 743189; shares compounds with esBAF inh; 550 tested, 4% active; activity change, negative = inhibition, % at 25 µM; in the data active = activity change below about -50%
# HEK293 tox SP – cytotoxicity in HEK293 cells | shares compounds with esBAF inh | plate reader | activity change, negative = inhibition, % at 25 µM, hits read low | 550 tested, 3% active | AID 743190; in the data active = activity change below about -38%, passing the limit was not always enough
# A number is an active result; . = inactive; ? = inconclusive; / = no result given.
SMILES,Vif inh,esBAF inh,HSF1 activator,HSF1 inh,Ring1 derepress,Fgf4 repress,esBAF Bmi1 qPCR,A549 tox SP,HepG2 tox SP,HEK293 tox SP
C[C@H](CO)N1C[C@H](C)[C@@H](CN(C)S(C)(=O)=O)Oc2ncc(C#CCN(C)C)cc2C1=O,/,.,/,/,/,/,/,/,/,/
CCCCc1nc2cc(C(=O)N3CCN(c4nc(C)cnc4C)CC3)ccc2o1,.,64,.,.,.,.,.,.,.,.
CCOc1ccccc1C(=O)N[C@H](C(=O)Nc1nc2c(s1)CCCC2)C(C)C,.,/,.,.,/,/,/,/,/,/
O=C(Nc1ccc(N2CCOCC2)c(Cl)c1)c1ccc2c(c1)OCCO2,.,.,.,.,/,/,/,/,/,/
COc1cc2ccccc2cc1C(=O)Nc1ccc(Br)cn1,.,86,.,.,.,.,.,.,.,.
COc1ccc2nc(NCc3ccccc3)[nH]c2c1,.,.,.,.,/,/,/,/,/,/
O=C(c1cccc(F)c1)N1CCCC(C(=O)N2CCN(c3ccccc3)CC2)C1 (stereo unspecified),.,/,.,.,/,/,/,/,/,/
CN(C)c1ccc(C(=O)c2ccccc2)cc1,.,58,.,.,.,?,.,.,.,.
CCN(C[C@@H]1[C@H](c2ccccc2)[C@H](CO)N1C(=O)COC)S(C)(=O)=O,/,.,/,/,/,/,/,/,/,/
COc1ccc(-c2cn(CC[C@H]3CC[C@H](NC(=O)c4cnccn4)[C@H](CO)O3)nn2)cc1,/,.,/,/,/,/,/,/,/,/
C[C@@H]1CN([C@@H](C)CO)S(=O)(=O)c2ccc(-c3cncnc3)cc2O[C@H]1CN(C)C(=O)C1CC1,/,.,/,/,/,/,/,/,/,/
O=C(Nc1nc(-c2cccs2)cs1)c1ccc(Cl)cc1,.,/,.,.,/,/,/,/,/,/
Cc1cc(C)cc(N(CC(=O)Nc2ccc(-c3nc4ccc(C)cc4s3)cc2)S(C)(=O)=O)c1,.,47,.,.,.,.,.,.,.,.
O=C(c1cccs1)N(C(=O)c1cccs1)c1ccc(Br)cn1,.,65,.,.,.,.,.,.,.,.
CCOc1ncccc1C(=O)N1CCCSC1=Nc1ccccc1OC,.,/,.,.,/,/,/,/,/,/
Cc1cc(Cl)ccc1OCc1nnc(-c2ccccc2C)o1,.,99,/,/,.,.,.,.,.,.
O=S(=O)(NC1CCc2ccccc21)c1ccccc1 (stereo unspecified),.,.,/,/,/,/,/,/,/,/
C[C@H]1CN([C@@H](C)CO)C(=O)c2cc(C#Cc3ccccc3F)cnc2O[C@@H]1CN(C)S(=O)(=O)c1ccccc1F,/,.,/,/,/,/,/,/,/,/
CCN(CC)C(=O)OCc1c(-c2ccccc2)ncc2ccccc12,/,106,/,/,.,?,.,.,.,.
CC(=O)c1sc(Nc2ccc(Oc3ccccc3)cc2)nc1C,.,77,/,/,.,.,.,.,.,.
CC(C)NC(=O)N(C)C[C@@H]1Oc2c(NC(=O)c3ccncc3)cccc2C(=O)N([C@H](C)CO)C[C@H]1C,/,.,/,/,/,/,/,/,/,/
COc1ccccc1C(=O)Nc1ccc2c(c1)OC[C@@H](C)N(C)C[C@H](C)[C@H](OC)CN(C)C2=O,/,.,/,/,/,/,/,/,/,/
C=CCN(C(=O)CC(NC(C)=O)c1ccccc1)c1nc(-c2ccc(S(C)(=O)=O)cc2)cs1 (stereo unspecified),.,78,.,.,.,.,.,.,.,.
O=C(Nc1ccc(-c2cnco2)cc1)c1ccc(F)cc1F,.,63,.,.,1.1,.,.,.,.,.
CC=Cc1ccc2n(c1=O)C[C@@H]1[C@@H](CO)[C@H](C(=O)NCC3CC3)[C@H]2N1CCC (mixture of isomers),/,.,/,/,/,/,/,/,/,/
SMILES,Vif inh,esBAF inh,HSF1 activator,HSF1 inh,Ring1 derepress,Fgf4 repress,esBAF Bmi1 qPCR,A549 tox SP,HepG2 tox SP,HEK293 tox SP
CCC(=O)c1ccc(N2CCC(C)CC2)c(F)c1,.,71,.,.,.,.,.,.,.,.
Clc1ccc(-c2cn3cccnc3n2)cc1Cl,.,73,.,.,.,.,.,.,.,.
O=C(O)Cn1cc(/C=N/Nc2ccc([N+](=O)[O-])cn2)c2ccccc21,.,.,.,.,/,/,/,/,/,/
O=C(N/N=C/c1cnc2ccccc2n1)c1cccc(F)c1,.,60,.,.,.,.,.,.,.,.
CCN(CC)S(=O)(=O)c1cccc(-c2cn3cc(C)ccc3n2)c1,.,65,.,.,.,0.77,.,.,.,.
COC(=O)c1c(-c2cc(OC)cc(OC)c2)sc2ccc(OC)cc12,.,.,/,/,/,/,/,/,/,/
COc1cccc(NC(=O)C(=O)NCCC2CCCCN2S(=O)(=O)c2ccccc2)c1 (stereo unspecified),.,79,.,.,.,.,.,.,.,.
CC(=O)c1ccc(NC(=O)c2cc(C)nc3ccccc23)cc1,.,62,.,.,.,.,.,.,.,.
Cc1noc(C)c1NC(=O)Nc1ccc2c(c1)C(=O)N([C@H](C)CO)C[C@@H](C)[C@@H](CN(C)C(=O)Nc1ccccc1)O2,/,.,/,/,/,/,/,/,/,/
Cc1csc(N/N=C/c2ccccc2F)n1,.,62,.,.,.,.,.,.,-57,.
O=C(/C=N/NC(=O)c1ccc(Cl)cc1Cl)c1ccccc1,.,59,57,.,.,.,.,.,.,.
COc1ccccc1CCC(=O)Nc1nc2ccccc2[nH]1,.,61,.,.,.,0.38,6.9,.,.,.
C[C@@H]1CN([C@H](C)CO)C(=O)c2cc(NS(=O)(=O)c3ccc(Cl)cc3)ccc2O[C@@H](C)CCCCO[C@@H]1CN(C)C(=O)CCC(F)(F)F,/,.,/,/,/,/,/,/,/,/
O=C(Nc1ccccc1)c1cc(C2CCCN(C(=O)c3ccccc3)C2)on1 (stereo unspecified),.,57,/,/,.,.,.,.,.,.
COC(=O)N1CCCC(c2cc(C(=O)Nc3ccccc3Cl)no2)C1 (stereo unspecified),.,73,/,/,.,.,.,.,.,.
COc1ccc(S(=O)(=O)N(C)C[C@@H]2Oc3ccc(NC(=O)Cc4ccccc4)cc3C(=O)N([C@H](C)CO)C[C@@H]2C)cc1,/,.,/,/,/,/,/,/,/,/
CC(C)c1ccc(CNc2ncc(Br)cn2)cc1,.,73,.,.,.,.,.,.,-63,.
O=C(Nc1ccccc1C(F)(F)F)c1cc(-c2cccc(O)c2)on1,.,.,.,.,/,/,/,/,/,/
O=C(NC1(C(=O)NC2CCCCC2)CCCCC1)c1ccc2c(c1)OCO2,.,/,.,.,/,/,/,/,/,/
O=C(CSc1ncccn1)N1CCCc2ccccc21,.,/,.,.,/,/,/,/,/,/
COc1ccc(-c2csc(C(O)c3ccccc3)n2)cc1 (stereo unspecified),.,92,/,/,.,?,.,.,.,.
Cc1ccc(S(=O)(=O)Nc2ccc3c(c2)C(=O)N([C@@H](C)CO)C[C@@H](C)[C@H](CN(C)C(=O)Nc2cccc4ccccc24)O3)cc1,/,.,/,/,/,/,/,/,/,/
